FLuc modulator: counter-screen for miR-21 project: firefly luciferase inhibitors or activators; purified FLuc, Km substrates, luminescence inhibition; Potency, µM (series often up to 57.5 µM), without a hit: top-dose activity change, negative = inhibition, actives largely listed as inhibitors; actives 6.9% (n = 360,000); AID 588342;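 also: plate controls were vehicle for no effect and reference inhibitor for full effect; nearly all actives have a fitted effect of over 55% in size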
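Biochemical qHTS of compounds, final roughly 60 µM downward over six points, against 10 nM purified firefly luciferase using Km concentrations of substrates (10 uM D-luciferin, 10 uM ATP) in Tris acetate pH 7.5 buffer; luminescence output.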
Rab9 prom act: activates the Rab9 promoter; Huh7 Rab9 promoter-luciferase reporter, luminescence, 24 h; Potency, µM (titrated, usually from 9.22 µM), inactives show at the highest dose activation, negative = inhibition, hits mostly activators; actives 2.8% (n = 320,000); also: % of control where 0% means no effect; nearly all actives have a fitted effect of over 60% in size
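Cell-based reporter: Huh7 stable for Rab9 promoter-driven luciferase, plated in reduced-serum medium with 10% FBS at 1500 cells/well, compound-treated 24 h at 37 °C, luminescence read after 10 min reagent.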
NPC1 prom act: activators of NPC1 promoter; actives 2.4% (n = 320,000); Huh7 NPC1 promoter luciferase reporter, 24 h; Potency, µM (titrated, usually from 9.22 µM), without a hit: at the highest dose activation, hits mostly activators; also: % of control where 0% means no effect; nearly all actives have a fitted effect of over 60% in size
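Huh7 reporter cells (NPC1 promoter driving luciferase) are dosed with compound for 24 h at 37 °C, 5% CO2; luciferase detection reagent is then added and luminescence measured after 10 min at ambient temperature.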
ELG1 genotoxic: inducers of genotoxicity in HEK293T ELG1-luciferase cells. HEK293T ELG1-luciferase reporter, luminescence, 16 h. Potency, µM (titrated, usually from 46 µM), inactives show at the top dose activity change, positive = activation, most hits filed as activators. actives 1.3% (n = 330,000). AID 504466; also: % of control where 0% means no effect; nearly all actives have a fitted effect of over 60% in size
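Cells (2,000/well) expressing the ELG1-luciferase fusion are dosed by pin tool and kept 16 hr at 37 °C, 5% CO2. Signal comes from ONE-Glo luciferase reagent after 30 min at room temperature.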
ELG1 repair inh: ELG1-dependent DNA repair inhibition; HEK293T ELG1-luciferase reporter, luminescence, 16 h; DNA damage induced by 5-fluorouridine; Potency, µM (highest dose often 46.1 µM), inactives show top-dose activity change, negative = inhibition, hits mostly inhibitors; actives 2.3% (n = 330,000); also: % is scaled to controls: 0 for no effect and ±100 for the full control effect; nearly all actives have a fitted effect of over 55% in size
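Cells (2,000 per well) received 5-fluorouridine plus test compound or DMSO and were incubated 16 hr at 37 °C, 5% CO2. Luciferase activity was read by luminescence 30 min after ONE-Glo addition; signal suppression marked inhibition of damage-induced ELG1 function.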
SMN2 splice enh: SMN2 splice variant enhancement | HEK293 SMN2-luciferase splicing reporter, luminescence, 30-36 h | Potency, µM (doses to about 46.1 µM), for inactives: at the highest dose activity change, positive = activation, usual class: activators | actives 2.8% (n = 210,000) | AID 1458; also: % of control where 0% means no effect; nearly all actives have a fitted effect of over 55% in size
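HEK293 cells carry an SMN2 minigene-luciferase reporter in which exon 7 inclusion puts luciferase in frame. Cells were seeded at 2000 cells/well, attached for 10-12 hours, then exposed to compounds for 30-36 hours at 37C before ONE-Glo luminescence.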
ELG1 FLuc counter: luciferase inhibition in cell-free luciferin readout for ELG1 hits. shares compounds with ELG1 repair inh. Potency, µM (highest dose often 46.1 µM), without a hit: at the top dose activity change, negative = inhibition, most hits filed as inhibitors. cell-free firefly luciferase luminescence counter-screen, ViewLux. actives 3% (n = 350). AID 624247; also: % is scaled to controls: 0 for no effect and ±100 for the full control effect
ELG1 Luc conf: human ELG1 repair inhibition, luciferase-tagged ELG1 confirmation | shares compounds with ELG1 repair inh | HEK293T ELG1-luciferase levels, luminescence; cells co-treated with 5-fluorouridine | Potency, µM (series often up to 46.1 µM), inactives show at the top dose activity change, negative = inhibition, actives largely listed as inhibitors | actives 68% (n = 670) | AID 624248; also: % is scaled to controls: 0 for no effect and ±100 for the full control effect; nearly all actives have a fitted effect of over 55% in size
Target sequence (Q96QE3 whole entry, looked up): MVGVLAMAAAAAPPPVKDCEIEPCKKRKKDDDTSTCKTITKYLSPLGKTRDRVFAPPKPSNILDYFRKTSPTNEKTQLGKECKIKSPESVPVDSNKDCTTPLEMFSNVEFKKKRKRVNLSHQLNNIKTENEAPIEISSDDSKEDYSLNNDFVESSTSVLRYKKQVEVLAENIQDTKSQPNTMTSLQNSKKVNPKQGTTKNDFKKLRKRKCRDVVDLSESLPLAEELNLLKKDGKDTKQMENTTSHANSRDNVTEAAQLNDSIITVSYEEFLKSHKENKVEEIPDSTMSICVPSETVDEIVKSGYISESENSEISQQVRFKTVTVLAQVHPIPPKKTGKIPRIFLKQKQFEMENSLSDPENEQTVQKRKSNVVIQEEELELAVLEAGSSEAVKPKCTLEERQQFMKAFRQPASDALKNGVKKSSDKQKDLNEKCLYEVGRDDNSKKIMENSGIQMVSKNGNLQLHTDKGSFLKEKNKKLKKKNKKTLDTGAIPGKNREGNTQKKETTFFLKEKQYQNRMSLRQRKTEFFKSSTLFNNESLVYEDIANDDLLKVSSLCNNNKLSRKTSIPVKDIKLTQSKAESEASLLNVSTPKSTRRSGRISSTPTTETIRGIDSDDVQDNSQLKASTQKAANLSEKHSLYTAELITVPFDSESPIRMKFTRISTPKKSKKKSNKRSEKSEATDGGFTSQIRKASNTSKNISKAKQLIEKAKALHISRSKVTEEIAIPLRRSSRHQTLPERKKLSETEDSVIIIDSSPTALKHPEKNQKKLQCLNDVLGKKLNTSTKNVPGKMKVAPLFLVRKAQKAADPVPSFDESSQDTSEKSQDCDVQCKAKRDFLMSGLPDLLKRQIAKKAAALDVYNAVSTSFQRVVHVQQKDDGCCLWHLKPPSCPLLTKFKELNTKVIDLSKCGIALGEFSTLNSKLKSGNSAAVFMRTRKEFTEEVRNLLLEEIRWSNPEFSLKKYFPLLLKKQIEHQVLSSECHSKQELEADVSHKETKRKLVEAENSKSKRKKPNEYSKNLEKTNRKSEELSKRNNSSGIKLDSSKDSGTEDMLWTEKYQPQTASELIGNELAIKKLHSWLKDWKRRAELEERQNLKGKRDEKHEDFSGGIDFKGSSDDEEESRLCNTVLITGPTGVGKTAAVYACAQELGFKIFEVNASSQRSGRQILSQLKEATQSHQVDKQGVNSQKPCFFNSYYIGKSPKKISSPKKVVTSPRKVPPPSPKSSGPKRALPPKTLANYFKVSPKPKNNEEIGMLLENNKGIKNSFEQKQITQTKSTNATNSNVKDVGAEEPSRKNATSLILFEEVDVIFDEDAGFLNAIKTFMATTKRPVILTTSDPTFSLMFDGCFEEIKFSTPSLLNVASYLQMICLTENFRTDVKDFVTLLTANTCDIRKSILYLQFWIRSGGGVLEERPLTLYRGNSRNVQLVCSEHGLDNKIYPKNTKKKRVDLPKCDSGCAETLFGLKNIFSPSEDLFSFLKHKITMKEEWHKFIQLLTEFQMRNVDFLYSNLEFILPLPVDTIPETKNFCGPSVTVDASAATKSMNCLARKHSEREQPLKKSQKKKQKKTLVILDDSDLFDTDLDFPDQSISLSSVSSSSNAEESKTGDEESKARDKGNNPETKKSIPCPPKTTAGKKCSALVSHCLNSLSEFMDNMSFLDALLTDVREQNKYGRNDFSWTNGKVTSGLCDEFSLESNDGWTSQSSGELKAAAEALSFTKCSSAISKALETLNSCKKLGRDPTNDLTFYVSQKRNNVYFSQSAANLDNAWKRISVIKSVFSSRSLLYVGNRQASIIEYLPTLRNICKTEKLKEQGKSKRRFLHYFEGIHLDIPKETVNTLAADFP
ELG1-Luc MMS: MMS-stimulated human ELG1 repair inhibition, confirmed | shares compounds with ELG1 repair inh | HEK293T luciferase-tagged ELG1 level, MMS stimulated | Potency, µM (top dose mostly 46.1 µM), inactives show top-dose activity change, negative = inhibition, usual class: inhibitors | actives 53% (n = 670); also: % is scaled to controls: 0 for no effect and ±100 for the full control effect; nearly all actives have a fitted effect of over 60% in size
ELG1 5FU viab: confirmation of ELG1 repair inhibitors: viability with 5FU; shares compounds with ELG1 repair inh; Potency, µM (titrated, usually from 46.1 µM), for the others: top-dose activity change, negative = viability loss, actives largely listed as cytotoxic; cell viability with 5-FU, ELG1-dependent repair; AID 624250; 670 tested, under 10 active;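 also: ELG1-luc HEK293T cells cotreated with 5-fluorouridine at 10 µM final; viability measured 16 h after compound addition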
ELG1 MMS cell: confirmation of ELG1 repair inhibitors: viability with MMS; actives 33% (n = 670); shares compounds with ELG1 repair inh; Potency, µM (doses to about 46.1 µM), without a hit: at the highest dose activity change, negative = viability loss, hits mostly cytotoxic; Cell viability with MMS, ELG1-dependent DNA repair;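 also: ELG1-luc HEK293T cells co-treated with 10 µM MMS; viability read 16 h after compound addition; % is scaled to controls: 0 for no effect and ±100 for the full control effect; nearly all actives have a fitted effect of over 60% in size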
ELG1 unstim viab: affects unstimulated cell viability, ELG1 hit counter-screen | shares compounds with ELG1 repair inh | cell viability counter-screen, unstimulated, luminescence | Potency, µM (titrated, usually from 45.9 µM), without a hit: top-dose activity change, negative = loss of viability, hits mostly cytotoxic | actives 8% (n = 900) | AID 624252;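 also: compound exposure lasted 16 hours before reading; % is scaled to controls: 0 for no effect and ±100 for the full control effect; nearly all actives have a fitted effect of over 55% in size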
FLuc enzyme: inhibits purified firefly luciferase, counter-screen for ELG1 hits. shares compounds with ELG1 repair inh. purified firefly luciferase, luminescence counter-screen. Potency, µM (doses to about 57.5 µM), without a hit: at the highest dose activity, negative = inhibition, hits mostly inhibitors. actives 10% (n = 350). AID 624253; also: % is scaled to controls: 0 for no effect and ±100 for the full control effect
The depositor's hits bear a star; u = inconclusive; x = no result shown; [ ] = remark or other dose. Sampled rows, rich in hits. Any-hit rate of the full collection: about 9.2%. Calls follow the shape of the dose curve; as a rule, active = well fitted curve in the direction sought with a large enough effect; inconclusive = small, poorly fitted or top-dose-only effect, or another doubt; inactive = no such curve, though single readings can be large; an effect the other way counts as inactive or inconclusive. Potency is read from the fitted curve at half-maximal effect.

SMILES | FLuc modulator | Rab9 prom act | NPC1 prom act | ELG1 genotoxic | ELG1 repair inh | SMN2 splice enh | ELG1 Luc conf | ELG1-Luc MMS | ELG1 5FU viab | ELG1 MMS cell | ELG1 unstim viab | others
COc1cccc(CCNc2ncnc3c2nnn3C)c1 | -6% | x | x | x | x | x | x | x | x | x | x
CCOc1ccc(C(C(=O)NCC2CCCO2)N(C(=O)c2snc(C(N)=O)c2N)c2ccc3c(c2)OCCO3)cc1 (configuration not stated) | 4% | -9% | -3% | -11% | 3.3µM* | x | 1.3µM* | 29% | u | 5% | -5%
CCOC(=O)C1CCN(C(=O)c2cc3c(OC)c(OC)c(OC)cc3[nH]2)CC1 | -4% | -3%[1.84 µM] | -3% | 9% | u | x | x | x | x | x | x
CC(C)n1cnc2c(NCc3ccccc3)cc(N[C@H](C)CO)cc21 | x | x | x | -11% | 4.1µM* | x | 7.9µM* | 0.44µM* | 16µM* | 0.71µM* | 8.9µM*
CCCCCn1c2c(c(=N)c3ccccc31)CCC2 | -2% | -40% | -35% | -18% | 5.2µM* | x | 2µM* | 2.2µM* | -16% | 2.8µM* | u | ELG1 FLuc counter=u;FLuc enzyme=3%
COc1ccc2ccccc2c1/C=N/NC(=S)Nc1cc(S(=O)(=O)N2CCOCC2)ccc1N1CCOCC1 | -13% | -12% | -1% | 1% | 1.6µM* | -7% | u | 11% | u | u | 13%
COc1ccc(-c2cc(C(=O)N(C)Cc3nc4ccccc4c(=O)[nH]3)c3ccccc3n2)cc1OC | x | x | x | -4% | 2.3µM* | x | 2.5µM* | 7.1µM* | u | 8.9µM* | u
Cc1ccc(C(=O)Nc2ccc(N3CCN(C)CC3)cc2)cc1C | 3.4µM* | 0.71µM* | 0.79µM* | 1.8µM* | u | x | x | x | x | x | x
COCCn1c(N/N=C(C)/C=C/c2ccccc2)nc2c1c(=O)[nH]c(=O)n2C | 1% | -1% | -4% | 0% | 4.6µM* | x | x | x | x | x | x
COc1cc(C(=O)NCc2nnc(SCC(=O)N3CCCc4ccccc43)o2)cc(OC)c1OC | 1% | -8% | 0% | 1% | 4% | -17% | x | x | x | x | x
Cc1ccc(CNC(=O)C2CCN(Cc3nc(-c4cccc(Br)c4)oc3C)CC2)cc1 | 1% | x | x | x | x | x | x | x | x | x | x
c1ccc(-c2cc3cc4c(cc3cn2)OCO4)cc1 | x | x | x | u | u | x | x | x | x | x | u
COc1cc(/C=C\C(=O)N2CCC=CC2=O)cc(OC)c1OC | x | x | x | x | x | -49%[20.6 µM] | x | x | x | x | x
c1ccc(CCc2nn3c(-c4ccncc4)nnc3s2)cc1 | 1% | -1% | 12% | -18% | 2.6µM* | -13% | 5µM* | u | 3% | -1% | -4%
CC1=C(C(=O)Nc2ccccc2)C(c2ccncc2)n2nc(SCc3ccccc3F)nc2N1 (configuration not stated) | 2% | x | x | x | x | 22% | x | x | x | x | x
COc1ccc(CCNC(=O)C(C)n2c(=O)cc(C(F)(F)F)c3c(C)nn(C)c32)cc1OC (configuration not stated) | -2% | x | x | x | x | x | x | x | x | x | x
COc1ccc(C2=NN(C(=O)COc3ncnc4ccccc34)C(c3ccco3)C2)cc1 (configuration not stated) | -5% | -11% | -3% | 2% | 4.1µM* | u | u | -2% | u | 9% | 8%
N#CCCN1CCN(C(=S)c2ccc(-c3cc(Cl)ccc3Cl)o2)CC1 | -16% | 1% | -2% | -3% | -14% | -17% | x | x | x | x | x
COc1cc(-c2noc(C)c2/C=C/c2cccc([N+](=O)[O-])c2)cc(OC)c1OC | 0% | -24% | -26% | -8% | 2.6µM* | x | 2µM* | 7.1µM* | u | u | u
Cn1cnc(Sc2ncnc3nc[nH]c23)c1[N+](=O)[O-] | -14% | 3% | 1% | 3% | u | x | u | u | -1% | -1% | 16µM* | ELG1 FLuc counter=0%;FLuc enzyme=4%
C[C@H](CO)N1C[C@H](C)[C@@H](CN(C)C(=O)Nc2ccccc2)Oc2c(NC(=O)Cc3ccccc3)cccc2C1=O | x | x | x | 3% | 17% | x | x | x | x | x | x
CSc1sc(-c2ccnc(SCCS(C)(=O)=O)n2)c(-c2ccccc2)c1C#N | 1% | -7% | -2% | -6% | 4.6µM* | x | 3.1µM* | 0.56µM* | 1% | 0.63µM* | u
O=Cc1cn(CC(=O)N2CCCCC2)c2ccccc12 | 4% | -3% | -1% | 0% | 10% | -3% | x | x | x | x | x
O=C(NC12CC3CC(CC(C3)C1)C2)c1ccco1 | -9% | 0% | 2% | -5% | u | x | x | x | x | x | x

Assay outcomes: PubChem, National Center for Advancing Translational Sciences (NCATS)
